Test results: PubChem BioAssay (NCATS)
A number with no mark means an inactive call. Calls of active or inactive are those of the source. The rule behind the calls is not given here.

test system: HIV-1 nucleocapsid protein NCp7 (binding to TG oligonucleotide); assay: HIV Nucleocapsid (AID 346); conditions: HIV-1 NC / fluorescein-TGTGTGTG probe, fluorescence polarization;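 note: potency is for inhibitors that block NC binding and lower polarization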
Method in brief: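 HIV-1 NC (100 nM) binding to fluorescein-labelled ssDNA TG4xF (10 nM) in Hepes pH 7.5, 250mM NaCl, 1uM ZnCl2, TCEP and 2-mercaptoethanol; compounds pin-transferred, 1 hr room temperature, fluorescence polarization read on CCD imager.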
Potency is the fitted concentration of half-maximal effect.

| SMILES | Potency |
| --- | --- |
| CCNc1ncc2nc(-c3ccc(Cl)cc3)c(=O)n(-c3ccc(OC)cc3)c2n1 | > 4 µM |
| O=c1c(-c2cccc(Cl)c2)nc2cncnc2n1-c1ccccc1 | > 20 µM |
| Cc1noc(C)c1C(=O)N1CCC2(CCN(Cc3ccncc3)CC2)CC1 | > 20 µM |
| COCCn1c(=O)c(-c2ccc(Cl)cc2)nc2cnc(N(C)C)nc21 | > 20 µM |
| COCC(=O)N1CCC2(CC1)CN(Cc1ccccc1OC)C2 | > 20 µM |
| COc1ccc(C(=O)N2CCC[C@@]3(CCN(c4ccccn4)C3)C2)cc1 | > 20 µM |
| COc1ccccc1-c1cncnc1NCc1cccs1 | > 20 µM |
| COc1ccccc1-c1cncnc1NCc1cnc(C)cn1 | > 20 µM |
| O=c1c(-c2cccs2)nc2cnc(Nc3ccccc3)nc2n1C[C@H]1CCCO1 | 4.11 µM (active) |
| CCNc1ncc2nc(-c3cccs3)c(=O)n(Cc3cccs3)c2n1 | > 20 µM |
| c1cncc(-c2nccc(NCc3cccs3)n2)c1 | > 20 µM |
| CS(=O)(=O)N1CCC2(CCN(C(c3ccccc3)c3ccccc3)CC2)CC1 | > 20 µM |
| O=c1c(-c2ccc(F)cc2)nc2cnc(N3CCNCC3)nc2n1-c1ccccc1 | > 20 µM |
| O=S(=O)(c1ccccc1)N1CCC2(CCN(c3ccccc3)CC2)CC1 | > 20 µM |
| CC(=O)NCCNc1ncnc2ccc(-c3ccc4c(c3)OCO4)cc12 | > 20 µM |
| N#CCCn1c(=O)c(-c2ccc(Cl)cc2)nc2cnc(Oc3ccccc3)nc21 | > 20 µM |
| COc1ccc(-c2nc3cnc(N(C)C)nc3n(Cc3ccc(F)cc3)c2=O)cc1 | > 20 µM |
| CS(=O)(=O)N1CCC2(CCN(C(=O)Nc3cccc(F)c3)CC2)CC1 | > 20 µM |
| O=C(Nc1ccccc1)N1CCCC2(CCN(S(=O)(=O)c3ccccc3)CC2)C1 | > 20 µM |
| COCCNc1cc(-c2ccccc2C)ncn1 | > 20 µM |

| SMILES | Potency |
| --- | --- |
| O=C(c1ccco1)N1CCC2(CC1)CN(c1ccccc1)C2 | > 20 µM |
| Cc1cnc(CNc2cc(-c3cccc(C#N)c3)ncn2)cn1 | > 20 µM |
| N#CCCn1c(=O)c(-c2ccc(F)cc2)nc2cnc(N3CCOCC3)nc21 | > 20 µM |
| COc1ccc(-n2c(=O)c(-c3ccc(F)cc3)nc3cnc(N4CCNCC4)nc32)cc1 | > 20 µM |
| CN1CCN(c2ncc3nc(-c4ccccc4)c(=O)n(CCc4ccccc4)c3n2)CC1 | > 20 µM |
| COc1ccc(NC(=O)N2CCC3(CC2)CCN(C(=O)c2cccc(F)c2)CC3)cc1 | > 20 µM |
| COc1cccc(-c2nc(NCc3ccccc3)c3ccccc3n2)c1 | > 20 µM |
| COc1ccc(CNc2ncnc3ccc(-c4ccc(N(C)C)cc4)cc23)c(OC)c1 | > 20 µM |
| COc1ccc(C(=O)N2CCC[C@@]3(CCN(Cc4cc(C(F)(F)F)cc(C(F)(F)F)c4)C3)C2)cc1 | > 20 µM |
| CC(C)NC(=O)N1CC2(CCN(S(=O)(=O)c3ccccc3)CC2)C1 | > 20 µM |
| COc1ccc2[nH]cc(CCNc3cc(-c4ccccc4CN(C)C)ncn3)c2c1 | > 20 µM |
| c1ccc2c(NC3CCNCC3)nc(-c3ccoc3)nc2c1 | > 20 µM |
| COc1ccccc1CN1CCCC2(CCN(C(=O)c3c(C)noc3C)CC2)C1 | > 20 µM |
| COc1ncc2nc(-c3cccs3)c(=O)n(CCC#N)c2n1 | > 20 µM |
| O=C(c1cnccn1)N1CCC[C@@]2(CCN(c3ccncc3)C2)C1 | > 20 µM |
| COc1cccc(Cn2c(=O)c(-c3cccs3)nc3cnc(N(C)C)nc32)c1 | > 20 µM |
| Cc1noc(C)c1-c1nccc(N2CCOCC2)n1 | > 20 µM |
| CC(C)CN1CC2(CCN(C(=O)c3ccco3)CC2)C1 | > 20 µM |
| COCCn1c(=O)c(-c2ccc(F)c(F)c2)nc2cncnc21 | > 20 µM |
| O=C(c1cccc(F)c1)N1CCC2(CCCN(Cc3nccs3)C2)CC1 | > 20 µM |
